The list is not random: actives were taken first. Their share in the collection is about 27%.
CYP2C19 act: increases human CYP2C19 enzyme activity; activation factor at 5 µM; P33261; recombinant CYP2C19, luciferin-H EGE luminescence; active compounds read high; 0 = fully inhibited enzyme, 1 = untreated enzyme; 96,000 tested, under 10 active;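 active means activation factor of at least 2 at 5 µM in the primary screen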
CYP2C9 activ: increases human cytochrome P450 2C9 activity. activation factor at 5 µM. recombinant CYP2C9, luciferin-H conversion, luminescence; active compounds read high; factor 1 = untreated enzyme, 0 = blocked. P11712. 96,000 tested, 1.4% active;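 active means activation factor of 2 or more for CYP2C9 at a 5 µM dose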
CYP2C9 inhib: blocks human cytochrome P450 2C9. 96,000 tested, 20% active. P11712. CYP2C9 Supersomes, luciferin-H conversion, luminescence. inhibition, % at 5 µM;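 active means blocking of liver enzyme CYP2C9 beyond about 50% at 5 µM, limit read from the data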
sEH inh: blocks human soluble epoxide hydrolase activity | inhibition, % at 2 µM | 91,000 tested, 0.34% active | AID 707 | recombinant human sEH enzymatic activity assay; in the data active means inhibition above about 80%
sEH activator: increases human soluble epoxide hydrolase activity; AID 717; 91,000 tested, 0.04% active; P34913; activation, % at 2 µM; purified human sEH enzymatic activity, activator screen; in the data active means activation above about 37%
CYP2C19 inh: human CYP2C19 inhibition | P33261 | CYP2C19 Supersomes, luciferin-H EGE luminescence, 30 min | inhibition, % at 5 µM | 96,000 tested, 21% active;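 active means CYP2C19 inhibition above a set limit at 5 µM in the primary screen, cut at about 50% in these data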
Numbers stand for hits; – = inactive; · = no result given.

SMILES	CYP2C19 act	CYP2C9 activ	CYP2C9 inhib	sEH inh	sEH activator	CYP2C19 inh
COc1ccccc1-c1cc(C(F)(F)F)nc(NCc2ccco2)n1	–	–	–	·	·	–
O=C(CN1CCCCC1)Nc1cccc(Br)c1	–	–	–	–	–	–
COC(=O)C1=CN(C)C=C(C(=O)OC)C1c1ccc(O)c(OC)c1	–	–	–	–	–	–
COc1ccc(CN(C(=S)Nc2ccccc2)C2CC(=O)N(c3ccc(F)cc3)C2=O)cc1 (centres undefined)	–	–	–	–	–	–
CCOC(=O)c1[nH]c(C)c(C(=O)c2ccc(C)cc2)c1C	–	–	–	–	–	63
CC(=O)C1=C(C)NC(=O)NC1c1cccs1 (centres undefined)	–	–	–	–	–	–
CCOC(=O)C1=C(c2ccccc2)OC(N)=C(C#N)C1c1ccco1 (centres undefined)	–	–	–	–	–	–
COc1ccc(NC(=O)C(=O)NCCN2CCN(C(=O)C(c3ccccc3)c3ccccc3)CC2)cc1	–	–	–	–	–	–
CCn1c(-c2ccc(C)cc2)n[nH]c1=S	–	–	–	–	–	–
O=C(Nc1ccccc1N1CCOCC1)c1ccc2c(c1)C(=O)N(Cc1ccncc1)C2=O	–	–	83.9	–	–	79.1
Nc1cc(N)nc(SCC(=O)N2CCCCC2)n1	–	–	52	–	–	–
CCN1CCN(C(=S)Nc2ccc(Cl)cc2)CC1	–	–	–	–	–	–
CC(OC(=O)c1cc2sccc2n1C)C(=O)NCc1cccs1 (centres undefined)	–	–	77.2	–	–	–
CCOC(=O)CN(C(=O)CSc1nnc(-c2ccc(OC)c(OC)c2)o1)c1ccccc1	–	–	–	·	·	–
Cc1ccc(C)c(N2CCN(C(=O)c3ccc(CS(=O)(=O)c4ccccc4C)o3)CC2)c1	–	–	69.3	–	–	–
CCOC(=O)N1CCN(CC(=O)Nc2ccc(C)c(Br)c2)CC1	–	–	–	–	–	51
Cn1c2c(c(=O)n(C)c1=O)C(c1cccc(Br)c1)C1C(=O)c3ccccc3C1=N2 (centres undefined)	·	·	·	–	–	·
Cc1cc2c(c(=O)o1)C(C(C)C)C(C#N)=C(N)O2 (centres undefined)	–	–	–	–	–	56.6
CCOC(=O)c1c(NC(=O)CSc2nnc(C)s2)sc2c1CCCCC2	–	–	55.1	–	–	–
CCOC(=O)Cn1nc(-c2ccc(F)cc2)oc1=O	–	–	–	–	–	58
N#Cc1nc(COc2ccc(F)cc2)oc1N1CCN(Cc2ccccc2)CC1	–	–	93	·	·	73
Cc1ccc(Oc2ccc(Cl)cc2NC(=O)c2cnccn2)cc1	–	–	55.8	–	–	–
CCc1nnc(NC(=O)C(=O)NCCOC(=O)c2ccccc2Cl)s1	–	–	–	–	–	–
O=C1CC(c2ccc(Cl)cc2)CC(O)=C1C=NCc1ccc(Cl)c(Cl)c1 (centres undefined)	–	–	–	–	–	–
C=CCn1c(-c2ccc(OC)cc2)nc2ccccc21	–	–	76	–	–	73
SMILES	CYP2C19 act	CYP2C9 activ	CYP2C9 inhib	sEH inh	sEH activator	CYP2C19 inh
COc1ccc2c(c1)nc(N)n2Cc1ccccc1	–	–	–	–	–	85
Cc1ccc(NC(=O)NCCCc2ccccc2)cc1	–	–	–	83	–	59
Cc1cc(C(=O)OCC(=O)Nc2cccc(S(=O)(=O)N3CCOCC3)c2)c(C)o1	–	–	83	–	–	73
CCOC(=O)N1CCC(NC(=O)CSCc2nc(-c3sccc3C)oc2C)CC1	–	–	–	–	–	–
COc1ccc(CCNC(=O)Cn2nnc(-c3ccc(N(C)C)cc3)n2)cc1OC	·	·	·	–	–	·
O=C(CSc1nnc(-c2ccco2)n1Cc1ccco1)NCc1cccs1	–	–	57.0	–	–	51.1
Cc1nc(N(C)Cc2ccccc2)c2nnn(Cc3ccccc3)c2n1	–	–	98.5	–	–	99.6
CCNC(=O)/C(=C/c1ccc2c(c1)OCO2)NC(=O)c1ccc(Br)cc1	–	–	–	–	–	–
COC(=O)COc1ccc(S(=O)(=O)NCC2CCCO2)cc1Cl (centres undefined)	–	–	–	–	–	–
CCOC(=O)c1c(NC(=O)Cn2nc(C(F)F)cc2C(F)F)sc(C)c1C	–	–	65	–	–	–
Cc1ccn2c(-c3csc(NCc4ccco4)n3)c(C)nc2c1	–	–	–	·	·	–
COc1ccc(N2CCCn3c2nc2c3c(=O)n(Cc3ccccc3F)c(=O)n2C)c(OC)c1	–	–	–	–	–	–
